Sampled rows, rich in hits. Any-hit rate of the full collection: about 7.6%.
Tau fil binding: qHTS Assay for Tau Filament Binding | Microtubule-associated protein tau (Homo sapiens), P10636 | Potency, µM (doses to about 57.1 µM), without a hit: top-dose activity change, negative = inhibition | AID 596, 2007 | 71,000 compounds, 2% hits | recombinant tau filaments, thioflavin S fluorescence, 15 h; filaments grown with octadecylsulfate alongside compound;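 further: on the % scale 0 is the no-effect control and ±100 the full control effect; actives lower thioflavin S fluorescence by blocking filaments or displacing dye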
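Read-out: ThS fluorescence, 450 nm excitation/510 nm emission; lower signal marks blocked filament formation or displaced dye. Tau at 1 uM with 30 uM ODS, 10 uM ThS, 5 mM DTT, 100 mM NaCl, 10 mM HEPES pH 7.4; 15 h, 37 C.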
TSHR ag: qHTS Assay for Agonists of the Thyroid Stimulating Hormone Receptor. HEK293-CNG-TSHR cells (CNG channel as cAMP sensor), membrane potential dye, cAMP. Thyrotropin receptor (Homo sapiens), P16473. 73,000 compounds, 0.48% hits. Potency, µM (series often up to 57.1 µM), without a hit: at the top dose activation, actives largely listed as activators; active means well fitted activation curve with a large enough effect in the main read-out, with a control signal flat, not every such curve was filed as active; inconclusive means small, poorly fitted or top-dose-only effect, or a change in a side signal; inactive means no such curve, though single readings can be large or run the other way; % of control where 0% means no effect;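 further: the control signal comes from parental cells without the receptor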
Target sequence (P16473 whole entry, looked up): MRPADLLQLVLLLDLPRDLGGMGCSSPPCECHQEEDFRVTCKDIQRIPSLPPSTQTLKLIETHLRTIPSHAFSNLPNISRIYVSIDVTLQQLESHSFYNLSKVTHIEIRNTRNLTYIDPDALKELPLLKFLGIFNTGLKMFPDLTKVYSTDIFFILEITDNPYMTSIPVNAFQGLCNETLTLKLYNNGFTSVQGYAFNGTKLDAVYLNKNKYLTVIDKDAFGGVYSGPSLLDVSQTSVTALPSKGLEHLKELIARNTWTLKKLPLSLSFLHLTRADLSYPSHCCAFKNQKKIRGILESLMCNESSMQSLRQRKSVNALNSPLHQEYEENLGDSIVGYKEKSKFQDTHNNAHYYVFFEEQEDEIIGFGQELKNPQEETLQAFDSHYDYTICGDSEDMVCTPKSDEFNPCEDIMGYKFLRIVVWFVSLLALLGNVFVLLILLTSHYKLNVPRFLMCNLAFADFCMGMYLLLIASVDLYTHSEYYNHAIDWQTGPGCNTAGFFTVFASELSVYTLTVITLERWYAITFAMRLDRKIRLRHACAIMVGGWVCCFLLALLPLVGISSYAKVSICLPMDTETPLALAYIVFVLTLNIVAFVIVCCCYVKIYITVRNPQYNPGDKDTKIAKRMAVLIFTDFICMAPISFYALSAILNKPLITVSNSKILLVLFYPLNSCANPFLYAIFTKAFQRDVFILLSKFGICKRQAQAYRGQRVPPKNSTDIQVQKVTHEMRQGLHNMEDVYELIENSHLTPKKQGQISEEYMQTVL
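HEK 293 cells stably expressing TSHR and a modified CNG channel, with CNG-only parental cells as counterscreen, were preloaded 60 min at room temperature with membrane potential dye containing 100 uM RO 20-1724. Compound exposure was 30 min, and depolarization was read as fluorescence at 590 nm.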
CRE-bla Fsk: Cell signaling CRE-BLA (Fsk stim); AID 662, 2007; 71,000 compounds, 2.5% hits; CHO CRE-bla reporter (cAMP response element driving beta-lactamase), forskolin EC10, beta-lactamase ratio; Potency, µM (titrated, usually from 38.2 µM), inactives show top-dose activity change, negative = inhibition, most hits filed as activators; active means well fitted activation curve with a large enough effect in the signal ratio, with a control signal flat, not every such curve was filed as active; inconclusive means small, poorly fitted or top-dose-only effect, or effect the other way, or a change in a side signal; the % refers to the signal ratio; further: % of control where 0% means no effect
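AC50 values, positive or negative, reflect shifts in EC10 NKH 477-induced CRE-bla reporter activity in CHO cells. Incubation lasted 3 h at 37 °C before CCF4 substrate (2 h, room temperature) and ratiometric 460/530 nm reading.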
HEK293 cAMP ctrl: qHTS Assay for Agonists of the Thyroid Stimulating Hormone Receptor: Activators of Intracellular cAMP Concentrations in Parental HEK 293; 73,000 compounds, 2.5% hits; parental HEK293 CNG cAMP sensor, membrane potential fluorescence; Potency, µM (series often up to 57.1 µM), without a hit: at the top dose activation, hits mostly activators; AID 938, 2007; further: % of control where 0% means no effect; nearly all actives have a fitted effect of over 55% in size
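Counterscreen for endogenous-receptor signalling: CNG-channel HEK 293 cells report cAMP rise by membrane depolarization. After 60 min dye equilibration with 100 uM RO 20-1724, compounds incubated 30 min before bottom-read fluorescence at 590 nm.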
ERK AVP inh: qHTS Assay for Inhibitors of the ERK Signaling Pathway using a Homogeneous Screening Assay | 72,000 compounds, 0.99% hits | HEK293-V1b, vasopressin-stimulated pERK AlphaScreen | Potency, µM (doses to about 57.5 µM), inactives show at the highest dose activity, negative = inhibition, hits mostly inhibitors; further: on the % scale 0 is the no-effect control and ±100 the full control effect; nearly all actives have a fitted effect of over 55% in size
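Phosphorylated ERK1/2 detected via AlphaScreen bead proximity in lysates of V1b-expressing HEK293 cells given 25 nM vasopressin for 5 min after 30 min compound exposure (37 °C). AC50 from Hill equation; basal DMSO 0%, vasopressin 100%.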
* hit, by the source's call; [ ] = dose if it differs, or a comment. Unless noted, the call rests on the fitted dose curve; in most records, active means well fitted curve in the direction sought with a large enough effect; inconclusive means small, poorly fitted or top-dose-only effect, or another doubt; inactive means no such curve, though single readings can be large; an effect the other way counts as inactive or inconclusive. Potency means the concentration at half of the fitted maximal effect.

How did NNC(=O)[C@@H](O)[C@H](O)C(=O)NN do in these assays?
Tau fil binding: 4.6%[11.4 µM]; TSHR ag: 8.7%[11.4 µM]; CRE-bla Fsk: 14.0%[7.6 µM]; HEK293 cAMP ctrl: 0.1%[11.4 µM]; ERK AVP inh: 9.5%[11.5 µM]

How did CCOC(=O)N1CCN(C(=O)c2ccc3c(=O)n(Cc4ccccc4)c(=S)[nH]c3c2)CC1 do in these assays?
Tau fil binding: -2.7%; TSHR ag: inconclusive; CRE-bla Fsk: inconclusive; HEK293 cAMP ctrl: inconclusive; ERK AVP inh: inconclusive

How did CCOC(=O)CN(C(=O)CNC(=O)c1ccco1)C(C(=O)NC1CCCC1)c1ccccc1OCC (stereo not given) do in these assays?
Tau fil binding: 0.3%; TSHR ag: inconclusive; CRE-bla Fsk: -2.5%; HEK293 cAMP ctrl: inconclusive; ERK AVP inh: 11.1%

What do the screens show for `Nc1nc(=O)n(C2OC(CO)C(O)C2O)cc1Cl` (stereo not given)?
ERK AVP inh: 19.9%

How did CCCn1c(=O)n(C)c(=O)c2c(SCc3cc(C(C)=O)ccc3OCC)nc(C3CC3)nc21 do in these assays?
Tau fil binding: 42.3%; TSHR ag: 8.3%; CRE-bla Fsk: 2µM*; HEK293 cAMP ctrl: 16.7%; ERK AVP inh: -29.1%

How did O=C(c1cnccn1)N1CCC[C@@]2(CCN(c3ccccn3)C2)C1 do in these assays?
Tau fil binding: 1.5%; TSHR ag: inconclusive; CRE-bla Fsk: -9.8%; HEK293 cAMP ctrl: inconclusive; ERK AVP inh: -8.9%

Results for COc1ccc(Oc2ncc3nc(-c4cccs4)c(=O)n(C)c3n2)cc1 ?
Tau fil binding: inconclusive; TSHR ag: inconclusive; CRE-bla Fsk: 2.51µM*; HEK293 cAMP ctrl: inconclusive; ERK AVP inh: 18.1%

How did COc1ccccc1CCn1c(=O)c(-c2cccc(Cl)c2)nc2cncnc21 do in these assays?
Tau fil binding: 12.6µM*; TSHR ag: inconclusive; CRE-bla Fsk: inconclusive; HEK293 cAMP ctrl: inconclusive; ERK AVP inh: -28.4%

Results for COc1cc(-c2nnc(COc3ccc4ccccc4c3)o2)cc(OC)c1OC ?
Tau fil binding: 92.1%[11.4 µM]; TSHR ag: inconclusive; CRE-bla Fsk: 0.126µM*; HEK293 cAMP ctrl: inconclusive; ERK AVP inh: inconclusive

Results for CCC(Oc1ccccc1)C(=O)Nc1nnc(C)s1 (stereo not given) ?
Tau fil binding: -1.2%; TSHR ag: -6.0%; CRE-bla Fsk: 9.1%; HEK293 cAMP ctrl: 5.3%; ERK AVP inh: -1.9%

What do the screens show for `CC(C)C(c1nnnn1C1CCCCC1)N1CCc2ccccc2C1` (stereo not given)?
Tau fil binding: 1.6%; TSHR ag: inconclusive; CRE-bla Fsk: -1.6%; HEK293 cAMP ctrl: 5.01µM*; ERK AVP inh: 10.7%

How did CCOc1c(OC)cccc1C1CC(=O)Nc2cc3c(cc21)OCCO3 (stereo not given) do in these assays?
Tau fil binding: -9.1%; TSHR ag: 25.1µM*; CRE-bla Fsk: 15.3%; HEK293 cAMP ctrl: 29.2%; ERK AVP inh: -22.5%

What do the screens show for `COc1ccccc1NC(=O)CSc1ncn[nH]1`?
Tau fil binding: 7.2%; TSHR ag: inconclusive; CRE-bla Fsk: -1.3%; HEK293 cAMP ctrl: inconclusive; ERK AVP inh: 10.8%

What do the screens show for `Cc1csc(NC(=O)CCCSc2nc3ccccc3s2)n1`?
Tau fil binding: 10.0%; TSHR ag: inconclusive; CRE-bla Fsk: inconclusive; HEK293 cAMP ctrl: inconclusive; ERK AVP inh: 15.8µM*

What do the screens show for `COc1ccccc1CNc1nc(-c2cccnc2)nc2ccccc12`?
Tau fil binding: 10.1%; TSHR ag: inconclusive; CRE-bla Fsk: inconclusive; HEK293 cAMP ctrl: inconclusive; ERK AVP inh: inconclusive

What do the screens show for `N#Cc1cccc(-c2nc(N3CCNCC3)c3ccccc3n2)c1`?
Tau fil binding: 38.0%; TSHR ag: 4.0%; CRE-bla Fsk: inconclusive; HEK293 cAMP ctrl: 2.9%; ERK AVP inh: -9.8%

What do the screens show for `NC(=O)C1=CN([C@@H]2O[C@@H](COP(=O)(O)OP(=O)(O)OC[C@@H]3O[C@H](n4cnc5c(N)ncnc54)[C@@H](OP(=O)(O)O)[C@@H]3O)[C@H](O)[C@@H]2O)C=CC1`?
Tau fil binding: -3.2%; TSHR ag: inconclusive; CRE-bla Fsk: inconclusive; HEK293 cAMP ctrl: inconclusive; ERK AVP inh: 15.7%

How did CC(C)[C@@H](CC(=O)N[C@@H]1CCNC[C@H]1C(=O)N[C@H](CC(=O)N[C@@H](CCC(=O)O)CC(=O)O)Cc1ccccc1)NC(=O)C[C@H](Cc1c[nH]c2ccccc12)NC(=O)[C@@H]1CCCC[C@H]1N do in these assays?
Tau fil binding: -25.2%; TSHR ag: 6.5%; CRE-bla Fsk: inconclusive; HEK293 cAMP ctrl: 6.0%

Results for CC(=O)Cc1nsc(NC(=O)c2ccc(-c3cc(C(F)(F)F)ccc3Cl)o2)n1 ?
Tau fil binding: -4.0%; TSHR ag: 25.5%; CRE-bla Fsk: 0.631µM*; HEK293 cAMP ctrl: 25.0%; ERK AVP inh: -10.6%

How did CCOC(=O)c1[nH]c(C)c(C(=O)OCCN2C(=O)c3ccccc3C2=O)c1C do in these assays?
Tau fil binding: 37.5%; TSHR ag: 8.5%; CRE-bla Fsk: 2.51µM*; HEK293 cAMP ctrl: -9.7%; ERK AVP inh: 13.5%

What do the screens show for `COC(=O)[C@H](C)NC(=O)Nc1ccc(Oc2ccccc2)cc1`?
Tau fil binding: 11.7%; TSHR ag: -2.9%; CRE-bla Fsk: 22.5%; HEK293 cAMP ctrl: -2.2%; ERK AVP inh: 25.1µM*

Results for O=C(NC1CCCCC1)C(c1ccco1)N(Cc1cccs1)C(=O)Cn1nnc2ccccc21 (stereo not given) ?
Tau fil binding: 75.0%; TSHR ag: inconclusive; CRE-bla Fsk: inconclusive; HEK293 cAMP ctrl: 15.8µM*; ERK AVP inh: -8.4%

How did COC(=O)[C@@]1(Cc2ccccc2)[C@H]2c3cc(C(=O)N4CCCC4)n(Cc4ccc(OC)c(OC)c4)c3C[C@H]2CN1C(=O)c1ccccc1 do in these assays?
Tau fil binding: 10.1%; TSHR ag: inconclusive; CRE-bla Fsk: inconclusive; HEK293 cAMP ctrl: 3.16µM*; ERK AVP inh: -12.7%

How did c1ccc(Cn2nnnc2C(c2cccs2)N2CCCCCC2)cc1 (stereo not given) do in these assays?
Tau fil binding: -2.2%; TSHR ag: inconclusive; CRE-bla Fsk: 6.4%; HEK293 cAMP ctrl: 25.1µM*; ERK AVP inh: 8.5%

What do the screens show for `COc1ccc(S(=O)(=O)N2CCCCC2)cc1C(C)C`?
Tau fil binding: -23.9%; TSHR ag: inconclusive; CRE-bla Fsk: -11.5%; HEK293 cAMP ctrl: 31.6µM*; ERK AVP inh: -8.7%

Results for C[C@@H](CC(=O)O)[C@@H](N)C(=O)O ?
Tau fil binding: inconclusive; TSHR ag: 4.8%; CRE-bla Fsk: -24.3%; HEK293 cAMP ctrl: 4.3%; ERK AVP inh: 6.0%

What do the screens show for `Cc1nc2scc(-c3cccs3)c2c(=O)n1-n1cccc1`?
Tau fil binding: 9.7%; TSHR ag: inconclusive; CRE-bla Fsk: 25.2%; HEK293 cAMP ctrl: 31.6µM*; ERK AVP inh: -7.9%

Results for CNC(=O)[C@H](C)[C@@H]1C[C@@]1(C)[C@@H](NC(=O)OCc1ccccc1)c1ccccc1 ?
Tau fil binding: -13.6%; TSHR ag: 16.0%; CRE-bla Fsk: -6.8%; HEK293 cAMP ctrl: 12.3%; ERK AVP inh: 2.1%

Results for CCCCCCCCCCCCCCC/C=C\[C@H](O)[C@@H](NC(=O)CCCCCCCCCCCCC)OC (tested in a mixture with another compound) ?
Tau fil binding: 3.9%; TSHR ag: 5.2%; CRE-bla Fsk: -5.9%; HEK293 cAMP ctrl: 4.9%; ERK AVP inh: 11.8%

Assay outcomes as filed in PubChem.
